From PubChem BioAssay (NCI)
The panel holds about 83,000 compounds, 20% with a hit somewhere; the sample as a whole holds those more often.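 The test compound was applied at a single concentration to cells in 96-well plates for 48 hours, and percent growth was recorded.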 Values without a mark were called inactive. Calls of active or inactive are those of the source. The calls were made as follows: active = growth percent below 10; inactive = the rest.

tested on: OVCAR-4 ovarian; assay: NCI-60 one-dose screen, 48 h (100 = growth as untreated, 0 = no growth, -100 = all killed); details: 10 µM unless noted

SMILES | growth
Cc1ccc2c(c1)c(Sc1ccc(C(=O)NO)cc1)c1n2CN(C)CC1 | -1.78% (active)
O=C1NC(=S)S/C1=C\c1cccc([N+](=O)[O-])c1 | 88.5%
CCCN(CCC)c1ccc(/C=C/c2ccc3cc(OCC)ccc3n2)cc1 | 80.8%
Clc1ccc(C2=NN(c3ccccc3)[C@H](c3cn(-c4ccccc4)nc3-c3ccccc3)C2)cc1 | 105%
COc1cc(C(=O)/C=C/c2c(-c3cccs3)nc3sccn23)cc(OC)c1OC | -2.2% (active)
CCOC(=O)C1=C(C)N2C(=NC3=C(CCCC/C3=C\c3cc(OC)c(OC)c(OC)c3)C2c2cc(OC)c(OC)c(OC)c2)S1 (centres undefined) | 69.3%
CN1CCN(c2nc(-c3ccncc3)nc3sc4c(c23)CCCCCC4)CC1 | 71.7%
COc1ccc(-n2ncc3c4nc(OC)c(S(=O)(=O)c5ccccc5)cc4ccc32)cc1 | 45.5%
COc1ccc(C2CC(c3cc(OC)c(OC)c(OC)c3)=NN2c2ccc(S(N)(=O)=O)cc2)cc1 (centres undefined) | 69.9%
Cc1nn(CC(=O)O)c2c1C(=O)CC(C)(C)C2 | 101%
O=C1C(Br)=C(c2ccccc2)C(=O)C(Br)=C1c1ccccc1 | 90%
Cc1ccc(C)c2c1sc1nc3nc4sc5ccccc5n4c(=N)c3c(=O)n12 | 88%
Nc1cc(Br)c(-c2nnc(CCC(=O)c3nc4ccccc4[nH]3)o2)c(Br)c1 | 82.4%
COc1ccc(Nc2nc(NCCNc3ccnc4cc(Cl)ccc34)nc(N3CCOCC3)n2)cc1 | 81.3%
Cc1nc2cc(Nc3nc(N4CCOCC4)nc(N4CCN(C)CC4)n3)ccc2n1Cc1ccccc1 | 100%
COc1ccc(-c2nc3sc(C)cn3c2/C=C/C(=O)c2cc(OC)c(OC)c(OC)c2)cc1 | 47.8%
O=[N+]([O-])c1ccc(O)c2ncccc12 | 33.8%

SMILES | growth
CC1(C)N=C(N)N=C(N)N1c1cccc(/C=C/C=C/c2cccc([N+](=O)[O-])c2)c1 | 65.3%
O=c1nc(NO)[nH]c(=O)n1Cc1ccccc1 | 97%
C[C@@H](Oc1cc(-c2cnn(C3CC4(CCNCC4)C3)c2)cnc1N)c1c(F)ccc(Cl)c1Cl | 40.7%
C=CC(=O)N1CC2(CC(n3nc(-c4ccc(Oc5ccccc5)cc4)c4c(N)ncnc43)C2)C1 | 27.4%
COc1ccc(OC)c(C2C(C#N)=C(N)Oc3cc(O)ccc32)c1 (centres undefined) | 101%
CC(C)(C)[Si](C)(C)OC1[C@@H](O[Si](C)(C)C(C)(C)C)[C@@H](CNC(=O)NC(=O)C(F)(F)F)O[C@H]1n1cnc2c(NC(=O)Nc3ccccc3)ncnc21 (some centres undefined) | 78.4%
Nc1nc(N)c(N=Nc2c(Br)cc(S(N)(=O)=O)cc2Br)c(N)n1 | 124%
O=C(NCc1cccnc1)c1ccc([N+](=O)[O-])o1 | 63.9%
Cn1c(=O)c2c(-c3ccccc3F)n(-c3ccc4c(c3)OCO4)cc2n(C)c1=O | 104%
Nc1nc2c(s1)CCc1c-2c(Br)n(Cc2ccccc2)c1Br | 81.8%
CN1CCc2c(c3ccccc3c3ccccc23)C1 | 82.1%
COc1cccc(C2C3=C(COC3=O)N(CCO)c3cc4c(cc32)CCC4)c1 (centres undefined) | 10.3%
O=C(Nc1ccc(F)cc1)c1ccc(C(=O)Nc2ccc(F)cc2)cc1 | 93.4%
Cc1cc(O)cc2c1[C@H]1CC[C@]3(C)[C@@H](O)CC[C@H]3[C@@H]1C=C2 | 110%
C[C@@H](Oc1cc(-c2cnn(C3CC4(CCCNC4)C3)c2)cnc1N)c1c(Cl)ccc(F)c1Cl (some centres undefined) | 37.2%
Clc1ccc(Nc2nc(Nc3ccccc3)nc(Nc3ccc(-c4cc(-c5ccc(Cl)cc5)on4)cc3)n2)cc1 | 64.6%
Cc1nc(-c2ccccc2)cc2c(O)c(C(=O)N/N=C/Cc3ccccc3)[nH]c(=O)c12 | 110%
